PubChem BioAssay AID1159580 (chemical genetic matrix, 2015)
Out of some 5,500 compounds screened, about 2,000 (36%) were called active. Another 18% or so got no clear call; they are omitted. The list shows a part of the results. Unmarked numbers belong to inactive results. Cut-off read from the data, not from the text of the source: active = normalized growth mostly below about 0.91 (no sharp cut-off); inconclusive = no clear call, values can overlap the other calls; inactive = mostly above about 0.92.

Test: chemical genetic growth profiling, strain panel (AID 1159580);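 note: tested at 20 µM; growth read once vehicle control cultures reached saturation at 30 °C; 1 = growth at the plate median or of vehicle wells; lower values mean less growth of the strain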
Conditions: S. cerevisiae deletion strains, growth OD
[1] = locus YDL101C, strain DUN1, hits give low values
[2] = locus YHR030C, strain SLT2, hits give low values

CC1CCc2c(sc3ncnc(Sc4ccccc4)c23)C1 (configuration not stated)
normalized growth (locus YAR019C, strain CDC15, hits give low values): 0.992 | normalized growth (locus YBL105C, strain PKC1, hits give low values): 0.972 | normalized growth (locus YBR135W, strain CKS1, hits give low values): 0.979 | normalized growth (locus YBR136W, strain MEC1, hits give low values): 0.978 | normalized growth (locus YBR160W, strain CDC28, hits give low values): 0.983 | normalized growth (locus YDL017W, strain CDC7, hits give low values): 0.981 | normalized growth (locus YDL028C, strain MPS1, hits give low values): 0.978 | normalized growth [1]: 0.978 | normalized growth (locus YDL108W, strain KIN28, hits give low values): 0.976 | normalized growth (locus YDL132W, strain cdc53, hits give low values): 0.977 | normalized growth (locus YDL214C, strain PRR2, hits give low values): 0.945 | normalized growth (locus YDR052C, strain DBF4, hits give low values): 0.98 | normalized growth (locus YDR054C, strain cdc34, hits give low values): 0.981 | normalized growth (locus YDR226W, strain ADK1, hits give low values): 0.979 | normalized growth (locus YDR477W, strain SNF1, hits give low values): 0.952 | normalized growth (locus YER123W, strain YCK3, hits give low values): 0.926 | normalized growth (locus YER133W, strain GLC7, hits give low values): 0.956 | normalized growth (locus YFL009W, strain cdc4, hits give low values): 0.983 | normalized growth (locus YFL029C, strain CAK1, hits give low values): 0.987 | normalized growth (locus YFR003C, strain YPI1, hits give low values): 0.977 | normalized growth (locus YFR019W, strain FAB1, hits give low values): 0.966 | normalized growth (locus YFR028C, strain CDC14, hits give low values): 0.975 | normalized growth (locus YGR040W, strain KSS1, hits give low values): 0.937 | normalized growth (locus YGR052W, strain FMP48, hits give low values): 1 | normalized growth (locus YGR092W, strain DBF2, hits give low values): 0.991 | normalized growth [2]: 1.19 [resistant] (active) | normalized growth (locus YHR079C, strain IRE1, hits give low values): 1.11 | normalized growth (locus YHR082C, strain KSP1, hits give low values): 1.06 | normalized growth (locus YHR205W, strain SCH9, hits give low values): 0.992 | normalized growth (locus YIL147C, strain SLN1, hits give low values): 0.977 | normalized growth (locus YJL095W, strain BCK1, hits give low values): 0.996 | normalized growth (locus YJL128C, strain PBS2, hits give low values): 0.94 | normalized growth (locus YJL157C, strain FAR1, hits give low values): 0.962 | normalized growth (locus YJR016C, strain ILV3, hits give low values): 0.984 | normalized growth (locus YJR066W, strain TOR1 (second series), hits give low values): 0.948 | normalized growth (locus YJR066W, strain TOR1, hits give low values): 1.09 | normalized growth (locus YKL048C, strain ELM1, hits give low values): 0.966 | normalized growth (locus YKL067W, strain YNK1, hits give low values): 0.948 | normalized growth (locus YKL101W, strain HSL1, hits give low values): 0.931 | normalized growth (locus YKL193C, strain SDS22, hits give low values): 0.983 | normalized growth (locus YKL203C, strain TOR2, hits give low values): 1.04 | normalized growth (locus YLR113W, strain HOG1, hits give low values): 0.886 | normalized growth (locus YLR133W, strain CKI1, hits give low values): 0.946 | normalized growth (locus YLR403W, strain SFP1, hits give low values): 0.968 | normalized growth (locus YML070W, strain DAK1, hits give low values): 0.936 | normalized growth (locus YMR001C, strain CDC5, hits give low values): 0.984 | normalized growth (locus YMR205C, strain PFK2 (second series), hits give low values): 0.95 | normalized growth (locus YMR277W, strain FCP1, hits give low values): 0.98 | normalized growth (locus YNL006W, strain LST8, hits give low values): 0.99 | normalized growth (locus YNL020C, strain ARK1, hits give low values): 0.943 | normalized growth (locus YNL161W, strain CBK1, hits give low values): 0.98 | normalized growth (locus YNL183C, strain NPR1, hits give low values): 1.03 | normalized growth (locus YNL207W, strain RIO2, hits give low values): 0.976 | normalized growth (locus YNL222W, strain SSU72, hits give low values): 0.989 | normalized growth (locus YNL307C, strain MCK1 (second series), hits give low values): 0.969 | normalized growth (locus YOL078W, strain AVO1, hits give low values): 0.976 | normalized growth (locus YOL136C, strain PFK27, hits give low values): 0.913 | normalized growth (locus YOR061W, strain CKA2, hits give low values): 0.935 | normalized growth (locus YOR119C, strain RIO1, hits give low values): 1.02 | normalized growth (locus YOR231W, strain MKK1, hits give low values): 0.925 | normalized growth (locus YOR329C, strain SCD5, hits give low values): 0.983 | normalized growth (locus YPL031C, strain PHO85, hits give low values): 0.945 | normalized growth (locus YPL153C, strain RAD53, hits give low values): 0.941 | normalized growth (locus YPL204W, strain HRR25, hits give low values): 0.92 | normalized growth (locus YPL209C, strain IPL1, hits give low values): 0.982 | normalized growth (locus YPL256C, strain CLN2, hits give low values): 1.02 | normalized growth (locus YPR025C, strain CCL1, hits give low values): 0.982 | normalized growth (locus YPR106W, strain ISR1, hits give low values): 0.984 | normalized growth (locus YPR111W, strain DBF20, hits give low values): 0.96 | normalized growth (strain NNK1, hits give low values): 0.981 | normalized growth (strain TSCII, hits give low values): 0.979

COC(=O)Cc1nc(NC(=O)c2ccccc2)sc1C
normalized growth (locus YAL013W, strain DEP1, hits give low values): 1.02 | normalized growth (locus YBR229C, strain ROT2, hits give low values): 1 | normalized growth [1]: 0.972 | normalized growth (locus YDL134C, strain PPH21, hits give low values): 1.01 | normalized growth (locus YDR150W, strain NUM1, hits give low values): 0.994 | normalized growth (locus YEL061C, strain CIN8, hits give low values): 1.02 | normalized growth (locus YGR078C, strain PAC10, hits give low values): 0.999 | normalized growth [2]: 0.977 | normalized growth (locus YHR087W, strain rtc3, hits give low values): 0.98 | normalized growth (locus YJR043C, strain POL32, hits give low values): 1.01 | normalized growth (locus YJR075W, strain HOC1, hits give low values): 1 | normalized growth (locus YLR039C, strain RIC1, hits give low values): 1.02 | normalized growth (locus YLR058C, strain SHM2 (second series), hits give low values): 1 | normalized growth (locus YLR085C, strain ARP6, hits give low values): 0.889 | normalized growth (locus YLR262C, strain YPT6, hits give low values): 1.12 | normalized growth (locus YML094W, strain GIM5, hits give low values): 0.948 | normalized growth (locus YMR219W, strain ESC1, hits give low values): 0.994 | normalized growth (locus YMR263W, strain SAP30, hits give low values): 1 | normalized growth (locus YNL153C, strain GIM3, hits give low values): 1 | normalized growth (locus YNL298W, strain CLA4 (second series), hits give low values): 1.02 | normalized growth (locus YNL322C, strain KRE1, hits give low values): 1.01 | normalized growth (locus YNR030W, strain Alg12, hits give low values): 0.983 | normalized growth (locus YOL006C, strain TOP1, hits give low values): 0.976 | normalized growth (locus YPL055C, strain LGE1, hits give low values): 0.927 | normalized growth (locus YPL241C, strain CIN2, hits give low values): 0.944 | normalized growth (locus YPR135W, strain CTF4, hits give low values): 1
